# Substitutions are numbered along the chain they refer to.
# Key:
# Test in all cases: PBM; 200 nM protein, PBS
# Conditions in all cases: dsDNA, one strand shown
# [1] = target: HOXC10 (Homo sapiens, UniProt Q9NYD6 254-340)
# [2] = target: HOXC10 (Homo sapiens, UniProt Q9NYD6 254-340, K271E)
# [3] = target: HOXD13 (Homo sapiens, UniProt P35453 263-343)
# [4] = target: HOXD13 (Homo sapiens, UniProt P35453 263-343, T313A)
# [5] = target: PITX2 (Homo sapiens, UniProt Q99697 72-157)
# [6] = target: T1, NKX2-6 (Homo sapiens, UniProt A6NCS4 118-204)
# T1 sequence: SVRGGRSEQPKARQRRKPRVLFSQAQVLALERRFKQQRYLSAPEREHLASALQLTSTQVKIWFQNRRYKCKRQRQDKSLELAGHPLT
# [7] = target: T2, NKX2-6 (Homo sapiens, UniProt A6NCS4 118-204, F151L)
# T2 sequence: T1 sequence with F34L
# [8] = target: HOXB6 (Homo sapiens, UniProt P17509 132-218, K202E)
# Sequence of HOXB6 (P17509 132-218 K202E): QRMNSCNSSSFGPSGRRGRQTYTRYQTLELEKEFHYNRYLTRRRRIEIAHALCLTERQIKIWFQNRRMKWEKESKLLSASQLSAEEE
# [9] = target: ALX3 (Homo sapiens, UniProt O95076 139-225, N203Q)
# Sequence of ALX3 (Homo sapiens, UniProt O95076 139-225, N203Q) (O95076 139-225 N203Q): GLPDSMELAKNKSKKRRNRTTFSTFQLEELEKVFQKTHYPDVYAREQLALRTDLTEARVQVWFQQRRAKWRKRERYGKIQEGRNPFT
# [10] = target: ALX1 (Homo sapiens, UniProt Q15699 118-204, L144R)
# Sequence of ALX1 (Homo sapiens, UniProt Q15699 118-204, L144R) (Q15699 118-204 L144R): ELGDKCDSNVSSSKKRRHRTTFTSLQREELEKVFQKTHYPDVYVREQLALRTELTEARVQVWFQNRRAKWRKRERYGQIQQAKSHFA
# [11] = target: ALX3 (Homo sapiens, UniProt O95076 139-225)
# Sequence of ALX3 (Homo sapiens, UniProt O95076 139-225) (O95076 139-225): as the sequence (O95076 139-225 N203Q) above, with Q65N counted along it
# [12] = target: ALX3 (Homo sapiens, UniProt O95076 139-225, L168Q)
# Sequence of ALX3 (Homo sapiens, UniProt O95076 139-225, L168Q) (O95076 139-225 L168Q): as the sequence (O95076 139-225 N203Q) above, with L30Q, Q65N counted along it
# [13] = target: ALX3 (Homo sapiens, UniProt O95076 139-225, L168V)
# Sequence of ALX3 (Homo sapiens, UniProt O95076 139-225, L168V) (O95076 139-225 L168V): as the sequence (O95076 139-225 N203Q) above, with L30V, Q65N counted along it
# [14] = target: MSX2 (Homo sapiens, UniProt P35548 130-214, R199I)
# Sequence of MSX2 (Homo sapiens, UniProt P35548 130-214, R199I) (P35548 130-214 R199I): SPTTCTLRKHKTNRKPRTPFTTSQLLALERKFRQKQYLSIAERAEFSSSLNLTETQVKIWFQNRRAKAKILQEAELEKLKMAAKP
# [15] = target: MSX2 (Homo sapiens, UniProt P35548 130-214)
# Sequence of MSX2 (Homo sapiens, UniProt P35548 130-214) (P35548 130-214): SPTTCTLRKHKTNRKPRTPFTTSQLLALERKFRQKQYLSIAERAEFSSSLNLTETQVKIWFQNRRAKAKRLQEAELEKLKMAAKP
# [16] = target: MSX2 (Homo sapiens, UniProt P35548 130-214, F161Y)
# Sequence of MSX2 (Homo sapiens, UniProt P35548 130-214, F161Y) (P35548 130-214 F161Y): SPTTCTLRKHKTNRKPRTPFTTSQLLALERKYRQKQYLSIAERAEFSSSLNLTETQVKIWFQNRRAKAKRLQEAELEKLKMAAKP
# [17] = target: ALX1 (Homo sapiens, UniProt Q15699 118-204, L144V)
# Sequence of ALX1 (Homo sapiens, UniProt Q15699 118-204, L144V) (Q15699 118-204 L144V): as the sequence (Q15699 118-204 L144R) above, with R27V counted along it
# [18] = target: PROP1 (Homo sapiens, UniProt O75360 56-141)
# Sequence of PROP1 (Homo sapiens, UniProt O75360 56-141) (O75360 56-141): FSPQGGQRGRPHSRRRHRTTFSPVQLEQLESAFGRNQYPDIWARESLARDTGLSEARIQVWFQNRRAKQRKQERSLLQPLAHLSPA
# [19] = target: PROP1 (Homo sapiens, UniProt O75360 56-141, R99H)
# Sequence of PROP1 (Homo sapiens, UniProt O75360 56-141, R99H) (O75360 56-141 R99H): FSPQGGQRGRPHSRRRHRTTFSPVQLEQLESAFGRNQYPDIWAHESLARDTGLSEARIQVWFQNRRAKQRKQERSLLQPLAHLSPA
# [20] = target: PROP1 (Homo sapiens, UniProt O75360 56-141, F88S)
# Sequence of PROP1 (Homo sapiens, UniProt O75360 56-141, F88S) (O75360 56-141 F88S): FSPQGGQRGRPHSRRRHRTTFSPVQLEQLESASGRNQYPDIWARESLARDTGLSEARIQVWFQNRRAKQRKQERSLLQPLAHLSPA
# [21] = target: NKX3-2 (Homo sapiens, UniProt P78367 192-278, P234S)
# Sequence of NKX3-2 (Homo sapiens, UniProt P78367 192-278, P234S) (P78367 192-278 P234S): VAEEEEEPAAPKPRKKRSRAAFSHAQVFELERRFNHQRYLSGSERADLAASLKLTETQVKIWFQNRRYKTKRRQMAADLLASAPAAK
# [22] = target: NKX3-2 (Homo sapiens, UniProt P78367 192-278)
# Sequence of NKX3-2 (Homo sapiens, UniProt P78367 192-278) (P78367 192-278): as the sequence (P78367 192-278 P234S) above, with S43P counted along it
# [23] = target: CRX (Homo sapiens, UniProt O43186 26-111, R41L)
# Sequence of CRX (O43186 26-111 R41L): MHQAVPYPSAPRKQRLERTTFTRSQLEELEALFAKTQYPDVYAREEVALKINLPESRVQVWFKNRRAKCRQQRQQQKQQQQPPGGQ
# [24] = target: HOXA4 (Homo sapiens, UniProt Q00056 201-287, W262F)
# Sequence of HOXA4 (Q00056 201-287 W262F): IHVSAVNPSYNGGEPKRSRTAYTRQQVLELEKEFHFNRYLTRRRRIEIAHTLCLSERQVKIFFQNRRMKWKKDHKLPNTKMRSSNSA
# [25] = target: VAX1 (Homo sapiens, UniProt Q5SQQ9 86-172, K157R)
# Sequence of VAX1 (Q5SQQ9 86-172 K157R): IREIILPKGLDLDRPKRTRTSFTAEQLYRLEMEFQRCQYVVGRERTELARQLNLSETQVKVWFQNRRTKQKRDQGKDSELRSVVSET
# [26] = target: ALX4 (Homo sapiens, UniProt Q9H161 200-286)
# Sequence of ALX4 (Homo sapiens, UniProt Q9H161 200-286) (Q9H161 200-286): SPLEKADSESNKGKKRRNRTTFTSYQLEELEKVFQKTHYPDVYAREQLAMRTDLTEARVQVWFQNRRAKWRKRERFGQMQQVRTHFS
# [27] = target: ALX4 (Homo sapiens, UniProt Q9H161 200-286, Q225E)
# Sequence of ALX4 (Homo sapiens, UniProt Q9H161 200-286, Q225E) (Q9H161 200-286 Q225E): as the sequence (Q9H161 200-286) above, with Q26E counted along it
# [28] = target: PRRX1 (Homo sapiens, UniProt P54821 80-166, F113S)
# Sequence of PRRX1 (Homo sapiens, UniProt P54821 80-166, F113S) (P54821 80-166 F113S): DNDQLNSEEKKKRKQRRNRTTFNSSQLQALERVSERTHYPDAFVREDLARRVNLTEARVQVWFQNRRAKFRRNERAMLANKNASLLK
# [29] = target: PRRX1 (Homo sapiens, UniProt P54821 80-166)
# Sequence of PRRX1 (Homo sapiens, UniProt P54821 80-166) (P54821 80-166): as the sequence (P54821 80-166 F113S) above, with S34F counted along it
# Sequence of HOXC10 (Homo sapiens, UniProt Q9NYD6 254-340, K271E) (Q9NYD6 254-340 K271E): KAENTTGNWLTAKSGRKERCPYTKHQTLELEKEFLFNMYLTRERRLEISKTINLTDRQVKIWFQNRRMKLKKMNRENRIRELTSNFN
# Sequence of HOXC10 (Homo sapiens, UniProt Q9NYD6 254-340) (Q9NYD6 254-340): as the sequence (Q9NYD6 254-340 K271E) above, with E18K counted along it
# Sequence of HOXD13 (Homo sapiens, UniProt P35453 263-343) (P35453 263-343): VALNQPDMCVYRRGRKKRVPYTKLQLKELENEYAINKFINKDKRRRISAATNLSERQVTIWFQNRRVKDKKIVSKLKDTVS
# Sequence of HOXD13 (Homo sapiens, UniProt P35453 263-343, T313A) (P35453 263-343 T313A): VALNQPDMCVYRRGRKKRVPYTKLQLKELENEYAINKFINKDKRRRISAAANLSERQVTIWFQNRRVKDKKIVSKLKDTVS
sequence,measurement,setting,value
CGCCCCGA,binding signal,[1],"10.1 upbm affinity estimate (log intensity, higher = more binding, comparable within an allelic series)"
same,binding signal,[2],"9.97 upbm affinity estimate (log intensity, higher = more binding, comparable within an allelic series)"
AAAGATAT,binding signal,[1],"10.9 upbm affinity estimate (log intensity, higher = more binding, comparable within an allelic series)"
same,binding signal,[3],"10.8 upbm affinity estimate (log intensity, higher = more binding, comparable within an allelic series)"
same,binding signal,[4],"10.9 upbm affinity estimate (log intensity, higher = more binding, comparable within an allelic series)"
CACTGACG,binding signal,[1],"10 upbm affinity estimate (log intensity, higher = more binding, comparable within an allelic series)"
same,binding signal,[2],"10.1 upbm affinity estimate (log intensity, higher = more binding, comparable within an allelic series)"
GGGCTACC,binding signal,[1],"10 upbm affinity estimate (log intensity, higher = more binding, comparable within an allelic series)"
same,binding signal,[2],"10.1 upbm affinity estimate (log intensity, higher = more binding, comparable within an allelic series)"
GAGCTGCC,binding signal,[1],"9.9 upbm affinity estimate (log intensity, higher = more binding, comparable within an allelic series)"
same,binding signal,[2],"9.88 upbm affinity estimate (log intensity, higher = more binding, comparable within an allelic series)"
CCCGAGAC,binding signal,[1],"9.98 upbm affinity estimate (log intensity, higher = more binding, comparable within an allelic series)"
same,binding signal,[2],"9.98 upbm affinity estimate (log intensity, higher = more binding, comparable within an allelic series)"
AGATAATG,binding signal,[1],"11.3 upbm affinity estimate (log intensity, higher = more binding, comparable within an allelic series)"
same,binding signal,[2],"11.2 upbm affinity estimate (log intensity, higher = more binding, comparable within an allelic series)"
AACCTGCC,binding signal,[1],"10.1 upbm affinity estimate (log intensity, higher = more binding, comparable within an allelic series)"
same,binding signal,[5],"7.89 upbm affinity estimate (log intensity, higher = more binding, comparable within an allelic series)"
same,binding signal,[2],"10.1 upbm affinity estimate (log intensity, higher = more binding, comparable within an allelic series)"
ACGCTGGA,binding signal,[1],"9.94 upbm affinity estimate (log intensity, higher = more binding, comparable within an allelic series)"
same,binding signal,[2],"10.1 upbm affinity estimate (log intensity, higher = more binding, comparable within an allelic series)"
CGCTGGGC,binding signal,[1],"10 upbm affinity estimate (log intensity, higher = more binding, comparable within an allelic series)"
same,binding signal,[6],"9.13 upbm affinity estimate (log intensity, higher = more binding, comparable within an allelic series)"
same,binding signal,[2],"9.98 upbm affinity estimate (log intensity, higher = more binding, comparable within an allelic series)"
same,binding signal,[7],"9.22 upbm affinity estimate (log intensity, higher = more binding, comparable within an allelic series)"
GGGGCTAC,binding signal,[1],"10.1 upbm affinity estimate (log intensity, higher = more binding, comparable within an allelic series)"
same,binding signal,[2],"10.1 upbm affinity estimate (log intensity, higher = more binding, comparable within an allelic series)"
AATTGCAA,binding signal,[1],"11.1 upbm affinity estimate (log intensity, higher = more binding, comparable within an allelic series)"
same,binding signal,[2],"11 upbm affinity estimate (log intensity, higher = more binding, comparable within an allelic series)"
GTCCCGCA,binding signal,[1],"10.1 upbm affinity estimate (log intensity, higher = more binding, comparable within an allelic series)"
same,binding signal,[6],"9.41 upbm affinity estimate (log intensity, higher = more binding, comparable within an allelic series)"
same,binding signal,[2],"10.1 upbm affinity estimate (log intensity, higher = more binding, comparable within an allelic series)"
same,binding signal,[7],"9.36 upbm affinity estimate (log intensity, higher = more binding, comparable within an allelic series)"
TTGGCCAA,binding signal,[1],"9.97 upbm affinity estimate (log intensity, higher = more binding, comparable within an allelic series)"
same,binding signal,[2],"9.93 upbm affinity estimate (log intensity, higher = more binding, comparable within an allelic series)"
GCATATAA,binding signal,[1],"11.4 upbm affinity estimate (log intensity, higher = more binding, comparable within an allelic series)"
same,binding signal,[2],"11.2 upbm affinity estimate (log intensity, higher = more binding, comparable within an allelic series)"
CATAAATA,binding signal,[1],"12.1 upbm affinity estimate (log intensity, higher = more binding, comparable within an allelic series)"
same,binding signal,[2],"11.5 upbm affinity estimate (log intensity, higher = more binding, comparable within an allelic series)"
CTCGGGAA,binding signal,[1],"10.1 upbm affinity estimate (log intensity, higher = more binding, comparable within an allelic series)"
same,binding signal,[2],"10 upbm affinity estimate (log intensity, higher = more binding, comparable within an allelic series)"
CCGAAGGA,binding signal,[1],"10 upbm affinity estimate (log intensity, higher = more binding, comparable within an allelic series)"
same,binding signal,[2],"9.98 upbm affinity estimate (log intensity, higher = more binding, comparable within an allelic series)"
CAGCGCCC,binding signal,[1],"9.88 upbm affinity estimate (log intensity, higher = more binding, comparable within an allelic series)"
same,binding signal,[2],"9.95 upbm affinity estimate (log intensity, higher = more binding, comparable within an allelic series)"
GCGACGAC,binding signal,[1],"10.1 upbm affinity estimate (log intensity, higher = more binding, comparable within an allelic series)"
same,binding signal,[2],"10 upbm affinity estimate (log intensity, higher = more binding, comparable within an allelic series)"
ACGCGAGC,binding signal,[1],"10.1 upbm affinity estimate (log intensity, higher = more binding, comparable within an allelic series)"
same,binding signal,[2],"10.1 upbm affinity estimate (log intensity, higher = more binding, comparable within an allelic series)"
CGCCGGCC,binding signal,[1],"9.95 upbm affinity estimate (log intensity, higher = more binding, comparable within an allelic series)"
same,binding signal,[2],"9.99 upbm affinity estimate (log intensity, higher = more binding, comparable within an allelic series)"
GCCTAATA,binding signal,[1],"11 upbm affinity estimate (log intensity, higher = more binding, comparable within an allelic series)"
same,binding signal,[2],"10.9 upbm affinity estimate (log intensity, higher = more binding, comparable within an allelic series)"
ATTAATTC,binding signal,[8],"9.98 upbm affinity estimate (log intensity, higher = more binding, comparable within an allelic series)"
same,binding signal,[9],"8.41 upbm affinity estimate (log intensity, higher = more binding, comparable within an allelic series)"
same,binding signal,[10],"11.1 upbm affinity estimate (log intensity, higher = more binding, comparable within an allelic series)"
same,binding signal,[11],"12.2 upbm affinity estimate (log intensity, higher = more binding, comparable within an allelic series)"
same,binding signal,[12],"10.2 upbm affinity estimate (log intensity, higher = more binding, comparable within an allelic series)"
same,binding signal,[13],"9.68 upbm affinity estimate (log intensity, higher = more binding, comparable within an allelic series)"
AGGGCACC,binding signal,[14],"9.47 upbm affinity estimate (log intensity, higher = more binding, comparable within an allelic series)"
same,binding signal,[15],"9.48 upbm affinity estimate (log intensity, higher = more binding, comparable within an allelic series)"
same,binding signal,[16],"9.58 upbm affinity estimate (log intensity, higher = more binding, comparable within an allelic series)"
AAATTAAC,binding signal,[17],"11.4 upbm affinity estimate (log intensity, higher = more binding, comparable within an allelic series)"
same,binding signal,[9],"8.36 upbm affinity estimate (log intensity, higher = more binding, comparable within an allelic series)"
same,binding signal,[10],"11.1 upbm affinity estimate (log intensity, higher = more binding, comparable within an allelic series)"
same,binding signal,[11],"12.2 upbm affinity estimate (log intensity, higher = more binding, comparable within an allelic series)"
same,binding signal,[12],"10.3 upbm affinity estimate (log intensity, higher = more binding, comparable within an allelic series)"
same,binding signal,[13],"9.64 upbm affinity estimate (log intensity, higher = more binding, comparable within an allelic series)"
CGAAGGCC,binding signal,[6],"9.35 upbm affinity estimate (log intensity, higher = more binding, comparable within an allelic series)"
same,binding signal,[7],"9.28 upbm affinity estimate (log intensity, higher = more binding, comparable within an allelic series)"
TACTTAGA,binding signal,[15],"11.1 upbm affinity estimate (log intensity, higher = more binding, comparable within an allelic series)"
same,binding signal,[16],"10.9 upbm affinity estimate (log intensity, higher = more binding, comparable within an allelic series)"
CTCGGCCA,binding signal,[18],"6.9 upbm affinity estimate (log intensity, higher = more binding, comparable within an allelic series)"
same,binding signal,[19],"6.67 upbm affinity estimate (log intensity, higher = more binding, comparable within an allelic series)"
same,binding signal,[20],"6.71 upbm affinity estimate (log intensity, higher = more binding, comparable within an allelic series)"
AAGTACCG,binding signal,[21],"12.4 upbm affinity estimate (log intensity, higher = more binding, comparable within an allelic series)"
same,binding signal,[22],"12.5 upbm affinity estimate (log intensity, higher = more binding, comparable within an allelic series)"
TATTAAGA,binding signal,[23],"10.6 upbm affinity estimate (log intensity, higher = more binding, comparable within an allelic series)"
CATTAACA,binding signal,[24],"11.5 upbm affinity estimate (log intensity, higher = more binding, comparable within an allelic series)"
CGTCCGCC,binding signal,[25],"7.05 upbm affinity estimate (log intensity, higher = more binding, comparable within an allelic series)"
CCGGGGAA,binding signal,[25],"7.27 upbm affinity estimate (log intensity, higher = more binding, comparable within an allelic series)"
TCGGCCGA,binding signal,[26],"7.94 upbm affinity estimate (log intensity, higher = more binding, comparable within an allelic series)"
same,binding signal,[27],"8.39 upbm affinity estimate (log intensity, higher = more binding, comparable within an allelic series)"
GGGTGACC,binding signal,[26],"8.07 upbm affinity estimate (log intensity, higher = more binding, comparable within an allelic series)"
same,binding signal,[27],"8.31 upbm affinity estimate (log intensity, higher = more binding, comparable within an allelic series)"
CGGCCGAC,binding signal,[26],"7.76 upbm affinity estimate (log intensity, higher = more binding, comparable within an allelic series)"
same,binding signal,[27],"8.04 upbm affinity estimate (log intensity, higher = more binding, comparable within an allelic series)"
ACCTCCTC,binding signal,[26],"8.28 upbm affinity estimate (log intensity, higher = more binding, comparable within an allelic series)"
same,binding signal,[27],"8.12 upbm affinity estimate (log intensity, higher = more binding, comparable within an allelic series)"
CCTAGAGA,binding signal,[26],"8.06 upbm affinity estimate (log intensity, higher = more binding, comparable within an allelic series)"
same,binding signal,[27],"8.18 upbm affinity estimate (log intensity, higher = more binding, comparable within an allelic series)"
TCCGATAA,binding signal,[26],"10.1 upbm affinity estimate (log intensity, higher = more binding, comparable within an allelic series)"
same,binding signal,[27],"9.41 upbm affinity estimate (log intensity, higher = more binding, comparable within an allelic series)"
CCTCGAAC,binding signal,[26],"8.02 upbm affinity estimate (log intensity, higher = more binding, comparable within an allelic series)"
same,binding signal,[28],"9.46 upbm affinity estimate (log intensity, higher = more binding, comparable within an allelic series)"
same,binding signal,[27],"8.29 upbm affinity estimate (log intensity, higher = more binding, comparable within an allelic series)"
same,binding signal,[29],"9.07 upbm affinity estimate (log intensity, higher = more binding, comparable within an allelic series)"
CGTGCTCC,binding signal,[26],"8.3 upbm affinity estimate (log intensity, higher = more binding, comparable within an allelic series)"
same,binding signal,[27],"8.41 upbm affinity estimate (log intensity, higher = more binding, comparable within an allelic series)"
GGAAGCCA,binding signal,[26],"8.23 upbm affinity estimate (log intensity, higher = more binding, comparable within an allelic series)"
same,binding signal,[27],"8.17 upbm affinity estimate (log intensity, higher = more binding, comparable within an allelic series)"
CCTCAGGC,binding signal,[26],"8.2 upbm affinity estimate (log intensity, higher = more binding, comparable within an allelic series)"
same,binding signal,[27],"8.19 upbm affinity estimate (log intensity, higher = more binding, comparable within an allelic series)"
CTGTCCAC,binding signal,[26],"7.93 upbm affinity estimate (log intensity, higher = more binding, comparable within an allelic series)"
same,binding signal,[27],"8.3 upbm affinity estimate (log intensity, higher = more binding, comparable within an allelic series)"

# — publication PMC11006913
